Screening results as filed in PubChem.
This is a sample that favours compounds with a hit; in the whole collection about 10% have one here.
HEK cytotox: HEK 293 cell cytotoxicity; Potency, µM (doses to about 115 µM), actives largely listed as inhibitors; HEK 293 viability, ATP luminescence (CellTiter-Glo), 48-72 h; AID 1345083; 94,000 compounds, 6.6% hits; further: nearly all actives have a fitted effect of over 60% in size
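Read-out: CellTiter-Glo ATP luminescence. Cells: HEK 293, 250 cells/well. Exposure: 48 or 72 hr, 37 degree Celsius.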
NPR1 antag: blocks ANP-stimulated signaling of human Npr1 receptor; P16066; HEK293 hNpr1 GloSensor cGMP, ANP-stimulated luminescence; Potency, µM (top dose mostly 46.3 µM), most hits filed as inhibitors; 76,000 compounds, 1.6% hits; calls by dose curve; further: nearly all actives have a fitted effect of over 60% in size
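Compound pre-incubated 30 min at room temperature on GloSensor-loaded HEK293 cells stably carrying hNpr1 and the pGS-40F cGMP biosensor. Stimulation uses hNppA at 0.1 nM final; luminescence is taken at baseline and 20 min post-agonist.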
FLuc inh: blocks purified firefly luciferase enzyme activity; P08659; purified P. pyralis luciferase, luminescence, biochemical; Potency, µM (top dose mostly 115 µM), hits mostly inhibitors; 76,000 compounds, 2.5% hits; AID 1347043; further: nearly all actives have a fitted effect of over 65% in size
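Luminescence read by CCD imaging after purified firefly luciferase (10nM final) was added to substrate buffer holding 10uM D-luciferin and 10uM ATP, pH 7.5, pre-dosed with compound.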
3T3 cytotox: kills NIH 3T3 cells. NIH 3T3 viability, CellTiter-Glo ATP luminescence, 48-72 h. Potency, µM (titrated, usually from 96.7 µM), most hits filed as inhibitors. 94,000 compounds, 4.3% hits; further: nearly all actives have a fitted effect of over 55% in size
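Cells were seeded at 400 per well, treated with pin-transferred compound, and kept 48 or 72 hr at 37 °C before CellTiter-Glo addition and luminescence imaging of cellular ATP.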
GPT2 inhibitor: GPT2 alanine aminotransferase inhibition; Q8TD30; Recombinant GPT2, coupled pyruvate oxidase/HRP Amplex Red fluorescence; Potency, µM (top dose mostly 57.7 µM), hits mostly inhibitors; 100,000 compounds, 0.25% hits; AID 1671188; further: nearly all actives have a fitted effect of over 60% in size
Target sequence (Q8TD30 whole entry, looked up): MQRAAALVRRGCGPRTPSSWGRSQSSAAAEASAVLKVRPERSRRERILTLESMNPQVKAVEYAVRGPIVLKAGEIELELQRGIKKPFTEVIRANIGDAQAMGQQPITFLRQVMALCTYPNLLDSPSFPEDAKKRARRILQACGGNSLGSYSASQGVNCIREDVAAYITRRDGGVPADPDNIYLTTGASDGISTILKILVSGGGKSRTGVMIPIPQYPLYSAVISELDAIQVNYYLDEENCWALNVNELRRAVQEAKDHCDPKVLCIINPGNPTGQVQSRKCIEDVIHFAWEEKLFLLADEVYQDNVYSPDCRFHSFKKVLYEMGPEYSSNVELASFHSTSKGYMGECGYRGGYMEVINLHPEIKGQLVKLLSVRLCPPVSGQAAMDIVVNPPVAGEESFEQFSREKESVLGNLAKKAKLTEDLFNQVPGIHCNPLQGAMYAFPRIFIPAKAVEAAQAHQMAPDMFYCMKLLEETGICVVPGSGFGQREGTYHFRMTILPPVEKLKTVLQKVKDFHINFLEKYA
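Inhibition is scored from Amplex Red fluorescence generated when pyruvate oxidase and HRP act on pyruvate released by GPT2. Reactions contain 10ng/uL enzyme, 250uM a-KG and 2mM L-alanine and run 30 min at room temperature.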
Large screens that a line does not name were inactive. Unless noted, the call rests on the fitted dose curve; in most records, active means well fitted curve in the direction sought with a large enough effect; inconclusive means small, poorly fitted or top-dose-only effect, or another doubt; inactive means no such curve, though single readings can be large; an effect the other way counts as inactive or inconclusive.

N#Cc1cccc(CN2CC[C@@H]3OCC(=O)N(Cc4ccccc4)[C@H]3CC2)c1	HEK cytotox 100µM, 3T3 cytotox inconclusive
Cc1nn(-c2ccc(C(C)C)cc2)c(C)c1[C@@H]1C=C[C@@H](NCc2cccc(Cl)c2)C1	HEK cytotox 10µM, NPR1 antag inconclusive, FLuc inh 45µM, 3T3 cytotox 13µM
CCc1cc(N2CCC(NCCc3cccc(Cl)c3)CC2)nc(C)n1	HEK cytotox inconclusive, 3T3 cytotox 40µM
COc1cccc(-c2cn3cc(C(=O)NCc4ccc(F)cc4)nc3s2)c1	HEK cytotox inconclusive, 3T3 cytotox inconclusive (no result: NPR1 antag, FLuc inh)
Cn1nccc1OCc1cn2c(=O)n(C)cc(-c3cccc(OC(F)(F)F)c3)c2n1	HEK cytotox 89.1µM, 3T3 cytotox inconclusive
COc1ccc(Cn2c(=O)c(C(=O)N3CCN(Cc4ccccc4)CC3)nc3cccnc32)cc1	HEK cytotox inconclusive, 3T3 cytotox inconclusive (no result: NPR1 antag, FLuc inh)
c1cncc(O[C@H]2COCCN(C3CCC3)C2)c1	HEK cytotox inconclusive, 3T3 cytotox 50µM
CCN(C)C(=O)CCc1c(C)nn(-c2cccc(C)c2)c1Oc1ccc(F)cc1F	HEK cytotox inconclusive, 3T3 cytotox inconclusive
O=C(Nc1ccc2c(N3CCOCC3)ncnc2c1)c1cccc(Br)c1	HEK cytotox 63µM, 3T3 cytotox inconclusive, GPT2 inhibitor inconclusive
COc1ccc(-c2ccc(C(=O)N3CCN([S+](=O)([O-])c4ccccc4)CC3)cc2)nn1	HEK cytotox inconclusive (no result: NPR1 antag, FLuc inh, GPT2 inhibitor)
CCc1noc(-c2cccn3c(CNC(=O)c4c(F)cccc4Cl)nnc23)n1	none
CC(C)CN(CC1CN(C(=O)c2cccc(Cl)c2)CCO1)C(=O)c1cccc2ccccc12 (centres undefined)	HEK cytotox 35.5µM, 3T3 cytotox inconclusive
O=C1Nc2ccccc2C(=O)N2CC[C@H](NS(=O)(=O)c3cccs3)[C@@H]12	none
Cc1noc(C)c1-c1cc2c(cc(-c3ccccc3)n2C)c(N(C)C)n1	HEK cytotox inconclusive, 3T3 cytotox inconclusive
CCOC(=O)N1CC(CN2C(=O)c3c(c(C)nn3-c3ccccc3)C2C2CC2)C1 (centres undefined)	HEK cytotox 35µM, 3T3 cytotox 40µM (no result: NPR1 antag, FLuc inh, GPT2 inhibitor)
COc1ccc(Cn2c(C3CCN(C(=O)c4ccc(F)c(F)c4)CC3)n[nH]c2=O)cc1	none
COc1cccc(C(=O)N2CCC(C(=O)N3CCC(c4nc5ccncc5[nH]4)C3)CC2)c1 (centres undefined)	none (no result: NPR1 antag, FLuc inh)
Clc1cccc(-c2cnc3n2C[C@H](CNCc2ccccc2)OC3)c1	HEK cytotox inconclusive, 3T3 cytotox 79µM
O=C(NC[C@H]1Cn2c(-c3ccc(Cl)cc3)cnc2CO1)c1cccnc1	HEK cytotox 22µM, FLuc inh inconclusive, 3T3 cytotox inconclusive, GPT2 inhibitor inconclusive
COc1cc(CNc2nccc3c(=O)cc(N4CCOCC4)oc23)cc(OC)c1	3T3 cytotox 89µM
O=C(NCCc1ccccc1)N1CCCC(c2noc(COc3ccccc3)n2)C1 (centres undefined)	HEK cytotox inconclusive, FLuc inh inconclusive, 3T3 cytotox inconclusive
CN1c2cc(C(=O)Nc3cccc(OC(F)(F)F)c3)ccc2C(=O)N2CCCCC21 (centres undefined)	HEK cytotox 18µM, NPR1 antag inconclusive, FLuc inh inconclusive, 3T3 cytotox inconclusive
COc1ccc(CN2CCC3(CC2)OC(=O)N(Cc2ccccc2C#N)C3(C)c2ccccc2)cc1O (centres undefined)	HEK cytotox 45µM, 3T3 cytotox inconclusive
C=CCCOC(=O)N1CCC(=O)N(CC=C)C[C@H]2COc3cc(OC)ccc3[C@H]21	HEK cytotox inconclusive (no result: NPR1 antag, FLuc inh, GPT2 inhibitor)
CC(C)CCC(=O)N1CCc2nc(N3CCN(C)CC3)sc2C1	HEK cytotox inconclusive
COc1ccc(-c2ccc3c(c2)C(=O)N2CC[C@H](NC(=O)C4CCCC4)[C@H]2C(=O)N3)cc1	FLuc inh 22µM, 3T3 cytotox inconclusive
O=C(c1csc(-c2cccs2)n1)N1CCC2(CCCO2)CC1	HEK cytotox inconclusive, FLuc inh 35µM, 3T3 cytotox inconclusive
CCN1c2cc(C(=O)Nc3ccc(N4CCOCC4)cc3)ccc2C(=O)N2CCCCC21 (centres undefined)	HEK cytotox inconclusive, 3T3 cytotox 20µM
COc1ccccc1Nc1cnc2ccc(-c3cccc(CO)c3)nn12	HEK cytotox inconclusive, NPR1 antag inconclusive, 3T3 cytotox inconclusive
O=C(c1ccccn1)N1CC(Oc2ccc3c(c2)OCO3)C1	HEK cytotox inconclusive (no result: NPR1 antag, FLuc inh)
Clc1ccc(Cn2ccnc2-c2cc3n(n2)CCCNC3)cc1Cl	HEK cytotox inconclusive, 3T3 cytotox 25µM
CN(C)c1ccc(-c2nnc([C@H]3CCN(C4CCC4)C3)o2)cc1	FLuc inh 71µM
COc1ccccc1Nc1ccnc(N2CCCC(C(=O)NCc3ccc(F)c(F)c3)C2)n1 (centres undefined)	HEK cytotox inconclusive, 3T3 cytotox 13µM (no result: NPR1 antag, FLuc inh)
CC(C)C(=O)N1CCCCCNC(=O)[C@H]2C[C@H](C(=O)N3CCc4ccccc4C3)C[C@H]21	none
CN1C[C@H](C(=O)NCc2ccccc2)C[C@H]1c1cccc(C(F)(F)F)c1	HEK cytotox inconclusive, 3T3 cytotox inconclusive
FC(F)(F)C1CN(c2ccc3cc(Cl)ccc3n2)CCO1 (centres undefined)	HEK cytotox inconclusive, FLuc inh 25µM, 3T3 cytotox inconclusive
Cn1nccc1C(=O)NCC1Cn2cccc2C(=O)N1Cc1ccccc1 (centres undefined)	none
Cc1nn(-c2ccccc2)c2c1C(C(C)C)N(C1CN(C(=O)Cc3ccccn3)C1)C2=O (centres undefined)	HEK cytotox inconclusive (no result: NPR1 antag, FLuc inh, GPT2 inhibitor)
COc1ccc(F)cc1-c1ccc(CN2CCCCC2C(=O)NCc2cccc(F)c2)cc1 (centres undefined)	HEK cytotox inconclusive, 3T3 cytotox 35.5µM (no result: NPR1 antag, FLuc inh, GPT2 inhibitor)
COc1ccc([S+](=O)([O-])c2nnn3c2nc(N2CCC(F)CC2)c2ccccc23)cc1	none (no result: NPR1 antag, FLuc inh)
CC(C)(C)C(=O)NC1CCCc2c1[nH]c1ccc(F)cc21 (centres undefined)	HEK cytotox 45µM, 3T3 cytotox inconclusive
O=C(c1ccc(Cl)cc1)N1CC2(CCN(Cc3cccnc3)C2)Cc2ccccc21 (centres undefined)	HEK cytotox inconclusive, 3T3 cytotox inconclusive (no result: NPR1 antag, FLuc inh)
Cn1cccc1CN1CCC2(CC1)CC(=O)N(c1ccccc1)c1ccccc1O2	HEK cytotox 22µM, 3T3 cytotox 40µM
O=C(NCCCc1ccccc1)c1n[nH]c2c1CN(C(=O)c1ccc(F)c(F)c1)CC2	HEK cytotox inconclusive, 3T3 cytotox 35µM (no result: NPR1 antag, FLuc inh)
O=C(Cc1c[nH]c2ncc(-c3cccnc3)cc12)NCc1ccccc1	HEK cytotox 89.1µM, NPR1 antag inconclusive, 3T3 cytotox 35.5µM
O=C(Cc1ccccc1)N1CC(Oc2ccc(-c3nc(-c4ccccc4)no3)cc2)C1	HEK cytotox inconclusive, NPR1 antag inconclusive, FLuc inh inconclusive
Cn1nccc1C(=O)N1CCC2(CC1)OC(=O)N(Cc1ccccc1)C2(C)c1cccnc1 (centres undefined)	3T3 cytotox 28µM
Cc1cccc(-c2noc(CCC(=O)N3CCC(C)(c4noc(C)n4)CC3)n2)c1	HEK cytotox 45µM, 3T3 cytotox inconclusive
CS(=O)(=O)N[C@@H]1C[C@H](Cn2cc(-c3cccnc3)nn2)[C@@H](O)[C@H]1O	none
O=C(CC(c1ccccc1)c1ccc2c(c1)OCO2)N1CCCCCC1 (centres undefined)	HEK cytotox inconclusive, FLuc inh inconclusive, 3T3 cytotox inconclusive
COc1ccccc1-c1cnc(Nc2cccnc2OC)c2c1CCO2	HEK cytotox 28µM, FLuc inh inconclusive, 3T3 cytotox inconclusive
